Where two headings read alike, the source gives them in different places. The whole screen tested about 13,000 compounds, of which about 3,200 (25%) showed an effect of 50% or more. Some of the results follow.
Tested on: P. falciparum stage V gametocytes
Set-up: BacTiter-Glo ATP luminescence viability of purified stage V gametocytes in 384-well plates, per cent inhibition versus DMSO
Conditions: 48 h, 5 µM, inhibitor

| Structure (SMILES) | % Inhibition | % Inhibition (% Inhibition) |
| --- | --- | --- |
| CC(C)Oc1ccc(CCCON2C(N)=NC(N)=NC2(C)C)cc1 [TCMDC-131759] | 12.88% | – |
| CC(C)c1ncc(-c2ccncc2)c(C2CCC(CNC(=O)c3ccncc3)CC2)n1 (stereo not shown) [TCMDC-124824] | 1.29% | – |
| COc1cc(Nc2nc(N)c3cc(OC)c(OC)cc3n2)cc(OC)c1.Cl [TCMDC-131884] | -87.65% | – |
| CCCc1c(C(=O)NC2CCC(CN3CCC(c4c[nH]c5ccccc45)CC3)CC2)cnn1-c1ccccc1 (stereo not drawn) [TCMDC-139954] | 89.66% | – |
| COc1ccc2nccc([C@@H](O)CN3CCC(NCc4ccc5c(c4)NC(=O)C(C)S5)CC3)c2c1 (stereo partly drawn) [TCMDC-141222] | 79.58% | – |
| O=C(N[C@@H](CC1CCCCC1)C(=O)NCc1cccc(C(F)(F)F)c1)c1ccc(O)c(-c2ccc(Cl)c(Cl)c2)c1 [TCMDC-140836] | 10.47% | – |
| O=C(NCCCN1CCOCC1)c1cccc(Nc2nccc(Nc3ccc(Oc4ccccc4)cc3)n2)c1 [TCMDC-138604] | 68.84% | – |
| Cn1cncc1CCCN(Cc1ccc(-c2ccc(C(F)(F)F)cc2)cc1)C(=O)Cn1c(CCc2cccc(F)c2F)cc(=O)c2cccnc21 [TCMDC-141502] | -3.632% | – |
| NCCCN(Cc1ccc(Cl)c(Cl)c1)C(=O)Nc1ccc(Cl)c(Cl)c1 [TCMDC-139415] | 96.81% | – |
| COc1cc(F)c2ncc(Cl)c([C@H](O)CN3CCC(NCc4ccc5c(n4)NC(=O)CO5)CC3)c2c1 [TCMDC-135487] | 8.334% | – |
| C=CCNC(=O)C(C)c1ccc2cc(OC)ccc2c1 (stereo not drawn) [TCMDC-132021] | 24.74% | – |
| CC1(C)N=C(N)N=C(N)N1OCCc1ccccc1 [TCMDC-131597] | -4.135% | – |
| CS(=O)(=O)Nc1ccc2[nH]cc(C3CCN(CC4CCC(NC(=O)/C=C/c5ccc(Cl)c(Cl)c5)CC4)CC3)c2c1 (stereo not shown) [TCMDC-139641] | -16.95% | – |
| CCOc1ccc2nc(N(CCCn3ccnc3)C(=O)C=Cc3cccs3)sc2c1 [TCMDC-124925] | -19.53% | – |
| COc1cc2nc(NCCc3ccccc3)nc(NC(C)c3ccccc3)c2cc1OC (stereo not shown) [TCMDC-135384] | 51.56% | – |
| COc1ccc(-n2nc(C)cc2C(=O)NCc2ccc(-c3c(C)noc3C)cc2)cc1 [TCMDC-133779] | 19.66% | – |
| Cc1cc(C)c(NC(=O)N[C@H]2CCN(CCCCCNC(=O)/C=C/c3ccc(Cl)c(Cl)c3)C2)c(C)c1 [TCMDC-139513] | 86.25% | – |
| CC(NC(=O)NC1CCC(CCN2CCCc3ccccc32)CC1)c1cccc2ccccc12 (stereo not shown) [TCMDC-136176] | 92.78% | – |
| CC(C)(C)c1ccc(C(=O)Nc2ccc(NC(=O)c3ccc([N+](=O)[O-])o3)cc2)cc1 [TCMDC-123733] | -4.108% | – |
| Cc1cc(CNC(c2ccccc2)C2CCC2)cc(C)c1O (stereo not shown) [TCMDC-134518] | -25.25% | – |
| Cc1cc(NC(=O)[C@H](CC2CCCCC2)Nc2ccc(C#N)c3ccccc23)ccc1F [TCMDC-136627] | 3.721% | – |
| O=C(Nc1ccc(S(=O)(=O)N2CCOCC2)cc1)c1cc(-c2cc(Cl)ccc2O)n[nH]1 [TCMDC-125204] | -22.77% | – |

| Structure (SMILES) | % Inhibition | % Inhibition (% Inhibition) |
| --- | --- | --- |
| CN1CCN(CC(=O)Nc2cccc(-c3cccc(-c4nc5ccc(F)cc5[nH]4)c3)c2)CC1 [TCMDC-136974] | 72.37% | – |
| NC(N)=NN=Cc1cc2ccccc2c2ccccc12 [TCMDC-137671] | 48.28% | – |
| O=C(NCc1ccc(S(=O)(=O)N2CCC(CN3CCC(c4c[nH]c5ccccc45)CC3)CC2)s1)c1ccccc1 [TCMDC-140170] | 48.92% | – |
| COCCn1c(SC(C)C(=O)Nc2cc(C(F)(F)F)ccc2Cl)nc2ccccc2c1=O (stereo not shown) [TCMDC-125030] | 60.86% | – |
| O=C(N/N=C/c1nc2ccccc2[nH]1)c1cccc([N+](=O)[O-])c1 [TCMDC-125792] | 11.6% | – |
| Clc1ncnc2ncn(Cc3cccc(Br)c3)c12 [TCMDC-137635] | 63.17% | – |
| CN(C)CCn1c(N)c(-c2nc3ccccc3s2)c2nc(C#N)c(C#N)nc21 [TCMDC-124439] | -7.276% | – |
| COc1ccc(CCNC(C)Cc2ccc(C(=O)Nc3ccc(CC(C)NCCc4cccc(Cl)c4)cc3)cc2)cc1 (stereo not shown) [TCMDC-139750] | 113.2% | – |
| COc1ccc(CNCc2cccc(-c3ccc(-c4nc5cccc(C)c5[nH]4)s3)c2)cc1.O=C(O)C(F)(F)F [TCMDC-132722] | 2.559% | – |
| Cc1ccc(NC(=O)c2ccc(-c3cc4cc(Cl)c(Cl)cc4[nH]3)cc2)cc1OCCN1CCCC1 [TCMDC-141289] | 43.64% | – |
| O=C([C@H]1CCCCN1c1ccc([N+](=O)[O-])c2ccccc12)N1CCN(c2ncccn2)CC1 [TCMDC-135504] | -25.11% | – |
| Cc1cccc2[nH]c(-c3ccc(-c4cccc(CNCCN(C)C)c4)cc3)nc12 [TCMDC-132682] | 17.36% | – |
| COc1ccc2nc3cc(Cl)ccc3c(NCCCN3CCNCC3)c2c1 [TCMDC-137580] | 104.3% | – |
| O=C(Nc1cccc(-c2nn3ncccc3c2-c2ccnc(Nc3cccc(-c4cnco4)c3)n2)c1)c1c(F)cccc1F [TCMDC-135550] | -49.22% | – |
| COc1cccc(OC)c1-c1ccccc1NC(=O)N1CCCc2cc(C)ccc21 [TCMDC-136199] | -20.26% | – |
| O=C(Nc1cccc(-c2ccc(-c3nc4ccccc4[nH]3)cc2)c1)Nc1ccc2c(c1)OCO2 [TCMDC-133164] | -3.868% | – |
| CN(Cc1cc(C(F)(F)F)cc(C(F)(F)F)c1)C(=O)C(Cc1ccc(F)cc1)C1CCCNC1 (stereo not drawn) [TCMDC-138909] | 92.9% | – |
| O=C(NCCCCN1CCN(c2cccc(Cl)c2Cl)CC1)c1ccc2c(c1)CCN(C1CCC1)CC2 [TCMDC-136053] | 20.89% | – |
| O=C(/C=C/c1ccc(Cl)c(Cl)c1)NCCCCN1CCCN(C(=O)Nc2ccc(C(F)(F)F)cc2)CC1 [TCMDC-135930] | -28.77% | – |
| CC(C)CNCc1cccc(-c2cccc(CNC3CCN(Cc4ccccc4)CC3)c2)c1 [TCMDC-140479] | 106.4% | – |
| O=C(Nc1cccc(-c2cccc(-c3nc4ccccc4[nH]3)c2)c1)NC1CC1c1ccccc1 (stereo not shown) [TCMDC-133256] | – | 3.053% |
| COc1ccc(-c2cccc(NC(=O)c3cccc(C#N)c3)c2)cc1CN1CCCN(C)CC1 [TCMDC-132621] | 35.38% | – |

| Structure (SMILES) | % Inhibition | % Inhibition (% Inhibition) |
| --- | --- | --- |
| COc1ccc(C2SCC(=O)N2CCc2ccc(OC)c(OC)c2)cc1 (stereo not drawn) [TCMDC-125738] | 0.3725% | – |
| Cc1noc(C)c1-c1cccc(CNCc2ccc(-c3ccc(-c4nc5cc(F)ccc5[nH]4)cc3)cc2)c1.O=C(O)C(F)(F)F [TCMDC-133057] | 12.39% | – |
| N=C(N)c1ccc(Oc2ccc(C(=N)N)cc2)cc1 [TCMDC-124287] | 24.59% | – |
| CC(=O)N(Cc1cccc(-c2ccc(CNCCc3ccccc3)cc2)c1)C1CCN(Cc2ccccc2)CC1 [TCMDC-140528] | 44.2% | – |
| Cc1nc2ccc(S(=O)(=O)Nc3ccc(C(=O)N[C@@H](CCC(=O)O)C(=O)O)cc3)cc2c(=O)[nH]1 [TCMDC-137978] | -10.92% | – |
| CC(C)(C)c1ccc2nc(-c3ccc(C(=O)NCc4cccc(C(F)(F)F)c4)cc3)[nH]c2c1 [TCMDC-140454] | 18.91% | – |
| COc1ccc2nc3cc(Cl)ccc3c(NCCCCCCNc3c4ccc(Cl)cc4nc4ccc(OC)cc34)c2c1 [TCMDC-137503] | 106.2% | – |
| CCOC(=O)c1cnc2cc(N3CCCC3)c(Cl)cc2c1OCC [TCMDC-131990] | 37.97% | – |
| CCOc1cc(CC)ccc1C1CCN(CCN2CCC(NC(=O)c3ccc(-c4ccc(C#N)cc4)cc3)CC2)CC1 [TCMDC-138829] | 12.51% | – |
| N#Cc1ccc(CN2CCC(Oc3ccc(NC(=O)c4ccsc4)cc3Cl)C2)cc1 (stereo not shown) [TCMDC-133961] | 27.45% | – |
| Oc1ccc(CN2Cc3ccccc3OC3(CCN(Cc4c[nH]c5cnccc45)CC3)C2)cc1 [TCMDC-133377] | 0.4377% | – |
| CC(=O)N1N=C(c2cccs2)Sc2c1nc(-c1ccc(Cl)cc1)n2C(C)=O [TCMDC-124898] | 78.97% | – |
| CCc1c(C)nc(-n2nc(C)cc2NC(=O)CCc2ccccc2)[nH]c1=O [TCMDC-124934] | -11.5% | – |
| O=c1ccc(CNc2nc(NCCc3ccccc3)nc3cc(Cl)ccc23)c[nH]1 [TCMDC-136510] | 52.65% | – |
| COc1cccc(OC(C)(C)c2nc(N[C@@H](C)c3ccccc3)c3cn[nH]c3n2)c1 [TCMDC-136619] | 13.05% | – |
| O=C(CC(=O)Nc1cc(Cl)cc(Cl)c1)Nc1cc(Cl)cc(Cl)c1 [TCMDC-124303] | 1.845% | – |
| C=CCc1cc(Cc2cnc(N)nc2N)cc(CCC)c1O [TCMDC-138048] | -56.02% | – |
| CC1CCCCC1N(C)C1CCN(CCCNC(=O)C=Cc2ccccc2Cl)CC1 (stereo not drawn) [TCMDC-124442] | 1.29% | – |
| COc1ccc2nccc(N3CCC(SCCNS(=O)(=O)c4ccc5c(c4)OCCO5)C3)c2n1 (stereo not drawn) [TCMDC-134549] | -1.611% | – |
| CC(C)c1sc(N2CCCCC2)nc1C(=O)Nc1ccc(F)cc1C(F)(F)F [TCMDC-134299] | -21.66% | – |

From paper PMC4552634, “A New Set of Chemical Starting Points with Plasmodium falciparum Transmission-Blocking Potential for Antimalarial Drug Discovery” (PLoS ONE, 2015)
